A selection follows.
aSyn UTR act: Activators via SNCA 5'UTR binding, MLPCN | alpha-synuclein 5'UTR reporter, activators screen | activity score, % (tested at 7.5 µM), hits read low | actives 7.1% (n = 300,000); in the data active means activity score below about -60%
Starred values were filed as active, the others as inactive.

SMILES	aSyn UTR act
COC(=O)C1CCN(C(=O)c2ccc3nc(-c4cccc(OC)c4)oc3c2)CC1	-135.7*
Cc1ccc(C(=O)Cn2nnc3ccccc32)cc1	-161.4*
COc1cc2sc3ccc(C#CC4(O)CCCCC4)cc3c(=O)c2cc1OC	-136.6*
CC(C)(C)n1cnc2cc(NS(=O)(=O)c3ccccc3)ccc21	-74.2*
C=CCOc1ccc(CNc2nccs2)cc1	-73.5*
Cc1ccc(N2C(=O)c3ccccc3C2O)nc1 (configuration not stated)	72.7
CN(C)c1ccc(C2NC(=O)c3ccccc3N2)cc1 (configuration not stated)	-130.6*
COc1ccc(-c2nc3ccc(C)cn3c2NCc2ccc3c(c2)OCO3)cc1	-119.2*
O=C(COc1ccc(Br)cc1Br)NC(=O)NC1CCCC1	-236.9*
COc1cccc(Cn2c(=O)oc3ccccc32)c1	-76.6*
Cc1cc(/C=C(\C#N)c2nc3ccccc3[nH]2)c(C)n1C	-223.5*
Cc1cccc2cc(C#N)c(SCC#N)nc12	84.9
CC(C)=CC(=O)Nc1ccc(Br)cc1	-191.4*
COc1ccc(-c2nnc(N(C)C(=O)c3cccnc3)s2)cc1	-107.7*
CCOc1ccc(N2C(=O)/C(=C/c3ccccc3)N=C2SC)cc1	-89.0*
COc1cc(CNc2ccc(C)c(C)c2)cc(OC)c1OC	-166.0*
CCOC(=O)c1c(C)[nH]c(C(=O)OCC(=O)c2ccccc2)c1C	-99.0*
Cc1cc(C)nc(SCc2ccc(C(=O)N/N=C/c3cccc(O)c3O)cc2)n1	70.1
CCc1ccc(NC(=O)NCCCN2CCCC2=O)cc1	-65.2*
COc1ccc2oc3ccc(OC)cc3c(=O)c2c1	-189.5*
O=C(NCCc1ccccc1)c1c(O)c2ccccc2[nH]c1=O	-118.6*
COc1ccc2nc(NC(=O)CN3CCOCC3)sc2c1	-63.0*
COc1ccccc1OCc1cc(C(=O)N2CCCC(OCc3cccnc3)C2)no1 (configuration not stated)	-133.5*
Cc1cc(C(=O)Nc2nnc(C3CCCCC3)s2)cs1	-136.4*
COc1cccc(-c2cc(C(=O)NCC3CCCO3)on2)c1 (configuration not stated)	-63.9*
SMILES	aSyn UTR act
CC(=O)Nc1cccc(-c2csc(Nc3ccc(Cl)cn3)n2)c1	-174.5*
CCCC1=Nc2cc(C(=O)NCCCOCC)ccc2Sc2ccccc21	66.5
COc1ccc(N2Cc3ccc(OC)c(OC)c3C2=O)cc1	-223.7*
O=C(Nc1nccs1)c1ccc(-c2ccc(F)c(Cl)c2)o1	-150.7*
Nc1ccc2nc(-c3ccccc3)[nH]c2c1	-125.8*
CC(=O)Nc1cc(C)c2nc(NC(C)=O)sc2c1	-89.5*
C(=N\n1cnnc1)/c1ccc(OCc2cccc3ccccc23)cc1	-109.5*
CS(=O)(=O)c1ccccc1COC(=O)Nc1ccc(Cl)cc1	-69.6*
COc1ccc(C(=O)Nc2ccc(Cl)c(Cl)c2)c(OC)n1	-104.5*
Cc1cc(NC(=O)c2ccc3c(c2)OCCO3)ccc1NC(=O)c1ccco1	-66.2*
COc1cccc(C(=O)N=c2sc3c(C)ccc(OC)c3n2C)c1	-208.6*
O=C(Nc1ncc(Cl)cn1)c1cccs1	-68.8*
Cc1cc(N2CCN(C(=O)c3ccco3)CC2)n2ncc(-c3ccccc3)c2n1	-78.5*
COc1ccc(Br)cc1/C=N/Nc1cccc(C(=O)O)c1	-76.0*
Cc1cc(C(=O)CN2CCCCC2)c(C)n1-c1ccc(F)cc1	-128.9*
CC(=O)c1ccc(NC(=O)CN2CCCC2)cc1	-63.5*
CCCn1c(Sc2nnnn2-c2ccccc2)n[nH]c1=O	-98.1*
O=C(Nc1nnc(SCc2ccccc2)s1)C1=COCCO1	-71.7*
Nc1c(C(=O)c2ccc(F)cc2)oc2ccccc12	-137.4*
O=[N+]([O-])c1cccc(NC(=S)N2CCc3ccccc3C2)c1	-120.1*
Cc1ccc(CSC2=Nc3ccccc3C3=NC(CC(=O)NCc4ccco4)C(=O)N23)cc1 (configuration not stated)	-73.4*
Cc1ccc(N=c2c([N+](=O)[O-])nn(-c3ccccc3)n2O)c(C)c1	-194.8*
c1ccc(CC2CCN(C3=Nc4cccc5cccc3c45)CC2)cc1	-95.5*
Cc1ccccc1C(=O)Nc1nnc(-c2ccco2)s1	65.1
N#C/C(=C/c1ccco1)c1nc2ccccc2s1	-281.8*
SMILES	aSyn UTR act
CC(=O)Oc1ccc2cc(-c3ccccc3)c(=O)oc2c1	-162.5*
CC(=O)N1CCC(=NNc2nc3ccccc3[nH]2)CC1	-66.4*
Cc1ccc(NC(=O)c2ccco2)c([N+](=O)[O-])c1	-197.3*
COc1ccc(NC(=O)Nc2ccc3c(c2)OCO3)c(C)c1	-80.9*
CCOc1ccccc1NC(=O)n1ncc2c(C)cccc21	-68.5*
O=C(NC1CCCCC1)c1ccc([N+](=O)[O-])o1	-79.4*
O=C(COc1ccccc1Br)NCc1ccccn1	-70.7*
Cc1ccc(C)c(CNC(=O)Nc2ccccc2)c1	-146.6*
O=C(N/N=C/C=C\c1ccccc1[N+](=O)[O-])c1cc(-c2ccc3ccccc3c2)n[nH]1	-88.1*
Cc1ccc(C(=O)Nc2ccc3c(c2)OCCO3)c(Cl)c1	79.7
Cc1nc2ccccn2c1C(=O)/C=C/c1ccc(F)cc1	-83.4*
Cc1ccc(CNC(=O)c2ccc([N+](=O)[O-])o2)cc1	-70.1*
CCOc1ccc2nc(SCC(=O)c3cccs3)sc2c1	-122.1*
CC(=O)c1sc(N/N=C\c2ccccc2O)nc1C	-188.0*
C1=Nc2ccccc2CN1c1ccccc1	-119.6*
Cc1ccc(-n2cc(CN3CCC(CO)(Cc4ccccc4)CC3)cn2)cc1	-107.8*
Cc1cc2nc(N3CCN(C(=O)c4ccco4)CC3)sc2cc1C	-128.8*
COc1ccc(NC(=O)Nc2nnc(-c3ccco3)s2)cc1	-108.3*
O=C(Nc1ccc(Cl)c(Cl)c1)Nc1ccccc1O	-104.9*
Cn1ccnc1SCC(=O)c1ccc2ccccc2c1	-70.9*
CC1Oc2ccccc2N(CC(=O)NCc2ccc3c(c2)OCO3)C1=O (configuration not stated)	-106.3*
O=C(N/N=C/c1c(O)ccc2ccccc12)c1ccc(Br)o1	106.3
COc1ccc(/C=N/Nc2cc(C)nc3ccccc23)cc1	-84.6*
Cc1ccc(S(=O)(=O)n2nc(-c3ccco3)nc2SCc2ccccc2)cc1	-73.6*
CCc1nnc(NC(=O)c2oc3cc(C)c(C)cc3c2C)s1	-102.0*
SMILES	aSyn UTR act
CC(=O)Nc1nc(-c2ccc3c(c2)CCN3S(C)(=O)=O)cs1	-207.0*
COc1ccc(-c2coc3cc(OC)cc(OC)c3c2=O)cc1	-166.2*
CC(C)CNC(=S)NC1CC2CCCC(C1)N2C1CCCCC1 (configuration not stated)	-106.6*
COc1ccc(-c2cc3nc4ccccc4n3c(N)c2C#N)cc1	-128.1*
Cc1ccc(-c2nc3ccccn3c2C=O)cc1	-107.9*
CCN(CC)c1ccc2cc(C(N)=O)c(=O)oc2c1	-97.6*
CC(C)(C)c1ccc(C(=O)NCCOc2ccccc2F)cc1	77.5
Cc1ccc(-n2c(C(C)C)nc3oc4ccccc4c(=O)c3c2=O)cc1	-111.4*
O=C(N/N=C/c1cnc2ccccc2n1)c1cccc(F)c1	-120.3*
CN(c1ccc(C(=O)Nc2nccs2)cc1)S(=O)(=O)c1ccccc1	-103.8*
O=C(Cc1cccs1)NCc1cccc(Br)c1	-111.9*

Assay outcomes as filed in PubChem BioAssay.
